Screening data as filed in PubChem BioAssay.
Jurkat NFkB inh: inhibitors of the PMA/ionomycin-induced NF-kB reporter in Jurkat cells; PMA/ionomycin-induced NF-kB luciferase reporter, luminescence; inhibition, % at 4 µM; 330,000 compounds, 0.53% hits; AID 435003; in the data active = inhibition above about 50%
697 NFkB inh: lowers PMA/ionomycin-induced NF-kB signal in 697 B cells; AID 435022; 697 B-cell NF-kB luciferase reporter, 16 h; inhibition, % at 4 µM; 330,000 compounds, 0.33% hits; in the data active = inhibition above about 35%
Gli-Sufu antag: Gli-Sufu pathway antagonism; Sufu-KO-LIGHT fibroblasts, Gli luciferase reporter luminescence; 340,000 compounds, 0.74% hits; inhibition, % at 5 µM;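 active = inhibition above about 55%, limit read from the data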;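 also: 0% = DMSO-treated cells and 100% = wells with medium but no cells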
SMARCA2 activ: activators of SMARCA2 function; MG213 cells, MMTV-luciferase reporter, dexamethasone, overnight; activation, % at 9.1 µM; 370,000 compounds, 1% hits; AID 652017; in the data active = activation above about 7.8%;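 also: 0% = vehicle wells and 100% = reference activator wells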
esBAF inh: inhibitors of esBAF chromatin remodeling in mouse ES cells; Bmi1-luciferase knock-in reporter, 24 h; 100% = twice the neutral-well signal; reporter increase, % at 12.5 µM; 350,000 compounds, 2% hits; AID 602393; in the data active = activation above about 40%;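 also: 0% = median of the plate's neutral control wells and 100% = double that signal; a rise in the Bmi1 reporter signal indicates esBAF inhibition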
Gli antag conf: confirmation of Gli-SUFU pathway antagonists; shares compounds with Gli-Sufu antag; Sufu-KO-LIGHT cells, Gli luciferase reporter, luminescence; inhibition, % at 5 µM; 2,500 compounds, 40% hits;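 active = mean inhibition at 5 µM reaching about 45%, limit read from the data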;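 also: plate controls were DMSO-treated cells for no effect and wells lacking cells for full effect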
Gli cytotox: cytotoxic in Gli-SUFU antagonist counter-screen; shares compounds with Gli-Sufu antag; 2,500 compounds, 32% hits; cytotoxicity, % at 5 µM; Sufu-KO-LIGHT cells cytotoxicity, ATP luminescence;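 active = mean cytotoxicity at 5 µM above about 25%, limit read from the data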;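 also: cells exposed to compound overnight for roughly 16 to 18 hours; plate controls were DMSO wells with cells for no effect and medium without cells for full effect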
Wnt3a counter: Wnt3a reporter inhibition counter-screen. Wnt-LIGHT cells, Wnt3a-driven luciferase reporter, luminescence. shares compounds with Gli-Sufu antag. 2,500 compounds, 20% hits. inhibition, % at 6.25 µM;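 active = mean inhibition above about 25%, limit read from the data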
Starred values were filed as active, the others as inactive; / = no result given. Only some compounds are listed: those with a hit (about 3.3% of all), similar ones and a draw of the others.

SMILES	Jurkat NFkB inh	697 NFkB inh	Gli-Sufu antag	SMARCA2 activ	esBAF inh	Gli antag conf	Gli cytotox	Wnt3a counter
CCOC(=O)c1ccc(NC(=S)Nc2ccc(C)cc2)cc1	-19	4	-34	-1	19	/	/	/
COc1nnc(-c2ccc(N3CCCCC3)c(N)c2)c2ccccc12	-13	-59	53	-2	31	59*	19	-36
Cc1ccc(S(=O)(=O)N2CCC(C(=O)N[C@@H](C)C(=O)Nc3ccc4c(c3)OCO4)CC2)cc1	-14	-11	53	-1	-1	21	15	-4
CC1CCC(C(C)C)C(OC(=O)Cn2c(-c3ccccc3)[n+](C)c3ccccc32)C1 (stereo not given)	49	-24	87*	-5	/	89*	38*	38*
COc1ccc(CCN(C(=O)C(F)(F)F)C(C(=O)NC2CCCC2)c2cccs2)cc1 (stereo not given)	-6	-37	51	-2	/	10	21	-10
CC1CC(C)CN(C(=O)c2nn(C)c3c2CS(=O)(=O)c2ccccc2-3)C1 (stereo not given)	9	-2	53	-2	-2	5	13	-22
CCCn1c(N)c(C(=O)CSc2nnc(-c3ccoc3C)n2C)c(=O)n(C)c1=O	-16	-4	76*	-2	-3	12	22	-25
S=C(NCCc1ccccc1)Nc1cccc2cnccc12	48	33	51	-5	-47	58*	18	34*
CC[N+](CC)(CC#Cc1ccccc1)CC#Cc1ccccc1	38	-24	68*	-7	/	71*	22	19
Cc1noc(C)c1NC(=O)N(C)C[C@H]1Oc2c(NC(=O)c3cnccn3)cccc2C(=O)N([C@@H](C)CO)C[C@@H]1C	/	/	/	/	-3	/	/	/
CSc1nc2[nH]c3c(c2c2nncn12)CC(C)(C)OC3	-6	15	98*	1	-8	27	5	-15
Cc1ccc(S(=O)(=O)NCc2ccncc2)cc1	35	-28	71*	-2	-10	57*	33*	21
Cc1nc(-c2ccccc2)sc1C(=O)O	11	-10	-16	2	/	/	/	/
Cc1nc2ccccc2c2oc(C(=O)N3CCN(c4ccc([N+](=O)[O-])cc4)CC3)cc12	5	-13	59*	-2	-2	29	28*	-84
COc1ccc(-c2cc(C)no2)cc1S(=O)(=O)N1CCN(c2cccc(C)c2)C(C)C1 (stereo not given)	34	-60	11	-4	11	/	/	/
Fc1ccc2[nH]c3c(NCc4ccccc4)ncnc3c2c1	9	22	60*	-6	-15	68*	12	34*
C[n+]1c(-c2ccccc2)cc2c(=Cc3ccc([N+](=O)[O-])cc3)c3ccccc3n21	/	/	22	-2	/	/	/	/
C[C@H](CO)N1C[C@H](C)[C@H](CN(C)C(=O)c2ccncc2)OCCCC[C@H](C)Oc2ccc(NS(=O)(=O)c3ccc(Cl)cc3)cc2C1=O	/	/	/	/	-2	/	/	/
Cc1ccc2nc(/C(C#N)=C\c3ccc(N4CCCCC4)c([N+](=O)[O-])c3)[nH]c2c1	-2	3	50	0	/	36	10	-79
COc1ccc(NC(=O)CSc2nc3ccccc3c(=O)[nH]2)cc1S(N)(=O)=O	2	-2	57*	2	-5	2	-9	-16
Cc1nnc(NC(=O)c2cccc(F)c2)s1	-4	-11	2	2	13	/	/	/
CCN1CCN(CC(=O)c2c(C)n(C)c3ccc(OC)cc23)CC1	-8	-7	62*	0	-4	11	10	-7
CCc1ccc(OC)c(S(=O)(=O)Nc2ccc(Cc3ccncc3)cc2)c1	13	-25	57*	-6	-6	58*	44*	29*
CN(C)S(=O)(=O)c1ccc(N2CCCC2)c(C(=O)Nc2ccccc2)c1	-30	-3	0	0	0	/	/	/
Cc1noc(C)c1S(=O)(=O)Nc1cccc2c1O[C@H](CN(C)S(=O)(=O)c1ccccc1)[C@H](C)CN([C@H](C)CO)C2=O	/	/	/	/	3	/	/	/
SMILES	Jurkat NFkB inh	697 NFkB inh	Gli-Sufu antag	SMARCA2 activ	esBAF inh	Gli antag conf	Gli cytotox	Wnt3a counter
Cc1ccccc1NC(=O)CSc1nc2cc3c(cc2cc1C)CCC3	47	-33	54	1	/	40	29*	-41
Nc1ccc2ccc(O)cc2c1	/	/	2	3	38	/	/	/
CC(C)c1cccc(NC(=O)C[C@H]2CC[C@H]3[C@@H](COc4ccc(NC(=O)c5ccc(C#N)cc5)cc4C(=O)N3C)O2)c1	/	/	/	/	5	/	/	/
O=C(O)CCc1nc(-c2ccccc2)no1	-4	-8	7	-4	-3	/	/	/
C[C@H]1CN([C@@H](C)CO)C(=O)c2cc(NC(=O)CCC(F)(F)F)ccc2O[C@@H]1CN(C)C(=O)Nc1ccc(C(F)(F)F)cc1	/	/	/	/	3	/	/	/
CCCOC(=O)c1ccc(NC(=O)c2ccc(Br)o2)cc1	-40	-24	-28	-2	/	/	/	/
CCOC(=O)C1=C(C)N=c2s/c(=C\c3ccncc3)c(=O)n2C1c1ccc2c(c1)OCO2 (stereo not given)	15	11	8	-1	-4	/	/	/
Cc1ccc(-c2c[n+](Cc3ccc(Cl)c(Cl)c3)c3n2CCC3)cc1	11	-31	85*	-6	/	80*	26*	-14
Clc1ccc(-c2nnc(CSc3nnc(-c4cccs4)n3Cc3ccccc3)o2)cc1	30	-13	68*	-2	-16	66*	32*	10
CO[C@@H]1CN(C)C(=O)c2ccc(NC(=O)Nc3c(C)noc3C)cc2OC[C@@H](C)N(C)C[C@@H]1C	/	/	/	/	1	/	/	/
CC(C)=CCC/C(C)=C/CNC(=O)C[C@H]1C[C@H](C(=O)N2CCOCC2)[C@@]2(C)c3[nH]c4cc(CCC(=O)N(C)C)ccc4c3CCN2C1=O	/	-1	58*	-6	-19	66*	19	-6
Cc1c(C(=O)Nc2ccccc2)cnn1-c1ccccc1	-85	-86	-68	5	/	/	/	/
C[C@H](CO)N1C[C@H](C)[C@@H](CN(C)S(=O)(=O)c2ccccc2)OCCCC[C@H](C)Oc2ccc(NS(=O)(=O)c3cn(C)cn3)cc2C1=O	/	/	/	/	1	/	/	/
Cc1cc(NC(=O)Cc2ccccc2)no1	-1	-3	-10	2	/	/	/	/
CCOC(=O)C1=C(C)N(c2ccccc2)C(=O)C1	-6	-11	76*	1	-1	24	11	6
CN(C)CC#Cc1ccc([C@@H]2[C@H]3CN(C(=O)c4ccc5c(c4)OCO5)CCCCN3[C@H]2CO)cc1	/	/	/	/	1	/	/	/
Cn1cc(CNCc2ccccc2OCC(O)CN2CCc3ccccc3C2)cn1 (stereo not given)	1	9	55*	2	/	29	8	-15
COc1ccc(CN(C)C(=O)COC(=O)c2c(-c3ccccc3Cl)noc2C)cc1	9	-12	55	0	9	22	1	0
CCCC1C(=O)Nc2ccccc2N1C(=O)c1cccc(C)c1 (stereo not given)	-13	7	71*	-3	1	16	17	-1
